# PubChem BioAssay
# Several values for one entry are separate records, joined by “and”; a condition that tells them apart may be missing. Identical values can stand only once. For some assays here: Measured potencies and affinities stand elsewhere. Some compounds were tested as several samples or in several runs, with calls that do not always agree. Activity calls are given as the source filed them. Unless noted, no rule for the calls is given here.
# How the values were obtained:
# [1] = antimalarial activity against Dd2 strain (AID 2302;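 active = growth inhibition above 50% at the single 2 µM test dose, taken to imply half-maximal potency below 2 µM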;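 also: 0% = DMSO untreated growth and 100% = chloroquine plus artemisinin killed control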); conditions: P. falciparum Dd2 in RBCs, LDH growth readout, 72 h; at 2 µM; stronger effect = higher value
# [2] = HepG2 cytotoxicity, primary screen, cytotoxicity control for P. falciparum antimalarial project, cell-based, ATP luminescence (AID 2303;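 active = inhibition above 50%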;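 also: 0% = DMSO wells and 100% = digitonin-killed cells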); conditions: HepG2 viability, 24-48 h, at 10 µM, stronger effect = higher value
# [3] = target: L-lactate dehydrogenase (Plasmodium falciparum (isolate CDC / Honduras)) (UniProt Q27743); assay: PfLDH activity inhibition – cell lysate, 3D7 strain, counter-screen for P. falciparum growth inhibition project (AID 2304);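 also: 0% = vehicle and 100% = reference inhibitor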; conditions: P. falciparum 3D7 crude extract, LDH APAD/NBT absorbance; at 2 µM; stronger effect = higher value
# Chain of L-lactate dehydrogenase (Plasmodium falciparum (isolate CDC / Honduras)) (Q27743 whole entry, looked up): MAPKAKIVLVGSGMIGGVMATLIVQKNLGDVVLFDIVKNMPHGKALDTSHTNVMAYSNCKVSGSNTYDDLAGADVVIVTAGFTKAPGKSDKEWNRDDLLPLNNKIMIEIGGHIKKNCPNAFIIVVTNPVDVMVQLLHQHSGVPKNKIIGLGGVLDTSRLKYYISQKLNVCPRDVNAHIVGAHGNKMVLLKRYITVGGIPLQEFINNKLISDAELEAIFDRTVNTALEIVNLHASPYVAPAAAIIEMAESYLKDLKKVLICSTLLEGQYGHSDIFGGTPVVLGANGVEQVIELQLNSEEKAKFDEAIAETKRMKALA
# [4] = inhibition of 3D7 malaria parasite growth – strain 3D7 (AID 2306);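 also: 0% = DMSO wells and 100% = chloroquine plus artemisinin control wells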; conditions: P. falciparum 3D7 erythrocytic growth, LDH absorbance, 72 h; at 2 µM; stronger effect = higher value
# [5] = target: Calcium-dependent protein kinase 1 (Plasmodium falciparum (isolate 3D7)) (UniProt P62344); assay: PfCDPK1 kinase inhibitors, biochemical, TCAMS library (AID 1159585; cut-off not given, nearly all actives have IC50 up to about 0.98 µM;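 also: inhibitors leave more ATP so luminescence rises with inhibition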); conditions: recombinant PfCDPK1, Kinase-Glo ATP depletion luminescence
# Chain of Calcium-dependent protein kinase 1 (Plasmodium falciparum (isolate 3D7)) (P62344 whole entry, looked up): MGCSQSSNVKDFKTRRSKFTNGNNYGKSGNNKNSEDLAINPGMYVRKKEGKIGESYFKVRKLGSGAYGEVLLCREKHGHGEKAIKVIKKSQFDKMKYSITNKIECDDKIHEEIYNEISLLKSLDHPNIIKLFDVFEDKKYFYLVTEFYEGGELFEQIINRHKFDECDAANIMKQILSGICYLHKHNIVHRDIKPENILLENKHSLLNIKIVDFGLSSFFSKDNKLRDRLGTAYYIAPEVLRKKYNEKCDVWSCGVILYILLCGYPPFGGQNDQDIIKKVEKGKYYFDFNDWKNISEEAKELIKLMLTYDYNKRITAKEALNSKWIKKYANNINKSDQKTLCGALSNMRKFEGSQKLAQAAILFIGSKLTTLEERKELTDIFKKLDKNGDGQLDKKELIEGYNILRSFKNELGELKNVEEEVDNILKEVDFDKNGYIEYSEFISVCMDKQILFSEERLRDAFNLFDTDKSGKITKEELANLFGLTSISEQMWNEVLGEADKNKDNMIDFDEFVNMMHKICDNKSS
# [6] = target: Plasmodium falciparum protein kinase 6 (PK6, PF3D7_1337100) (UniProt Q8IDW1); assay: PfPK6 kinase inhibitors, biochemical, TCAMS library (AID 1159586); conditions: recombinant PfPK6, Kinase-Glo ATP depletion luminescence
# Chain of Plasmodium falciparum protein kinase 6 (PK6, PF3D7_1337100) (Q8IDW1 1-305): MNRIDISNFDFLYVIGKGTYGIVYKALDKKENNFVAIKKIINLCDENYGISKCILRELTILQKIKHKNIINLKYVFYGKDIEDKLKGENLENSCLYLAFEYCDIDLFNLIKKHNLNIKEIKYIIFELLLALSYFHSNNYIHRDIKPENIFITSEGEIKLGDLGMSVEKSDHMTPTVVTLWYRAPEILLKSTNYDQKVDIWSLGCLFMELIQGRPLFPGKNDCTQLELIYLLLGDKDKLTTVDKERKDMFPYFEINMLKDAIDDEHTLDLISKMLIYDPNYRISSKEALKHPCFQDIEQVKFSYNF
# [7] = target: Protein kinase 7 (PK7), Plasmodium falciparum 3D7 (PF3D7_0213400) (UniProt Q7YTF7); assay: inhibition of Plasmodium PK7 catalytic activity – biochemical, TCAMS antimalarial set, Kinase-Glo luminescence (AID 1159587); conditions: recombinant PfPK7, Kinase-Glo ATP depletion luminescence
# Chain of Protein kinase 7 (PK7), Plasmodium falciparum 3D7 (PF3D7_0213400) (Q7YTF7 1-343): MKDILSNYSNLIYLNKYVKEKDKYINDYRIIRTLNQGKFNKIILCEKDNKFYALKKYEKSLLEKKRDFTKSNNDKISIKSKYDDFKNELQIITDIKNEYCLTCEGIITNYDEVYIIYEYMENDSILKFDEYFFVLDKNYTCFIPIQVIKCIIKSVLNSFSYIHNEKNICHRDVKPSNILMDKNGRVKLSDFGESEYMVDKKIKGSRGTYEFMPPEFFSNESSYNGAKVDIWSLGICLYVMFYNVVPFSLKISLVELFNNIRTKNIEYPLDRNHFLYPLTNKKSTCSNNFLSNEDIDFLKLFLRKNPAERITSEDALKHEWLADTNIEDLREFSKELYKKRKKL
# [8] = target: Calcium-dependent protein kinase 4 (Plasmodium falciparum (isolate 3D7)) (UniProt Q8IBS5); assay: PfCDPK4 kinase inhibitors, biochemical, TCAMS library (AID 1159588; cut-off not given, nearly all actives have IC50 up to about 0.91 µM); conditions: recombinant PfCDPK4, Kinase-Glo ATP depletion luminescence
# Chain of Calcium-dependent protein kinase 4 (Plasmodium falciparum (isolate 3D7)) (Q8IBS5 whole entry, looked up): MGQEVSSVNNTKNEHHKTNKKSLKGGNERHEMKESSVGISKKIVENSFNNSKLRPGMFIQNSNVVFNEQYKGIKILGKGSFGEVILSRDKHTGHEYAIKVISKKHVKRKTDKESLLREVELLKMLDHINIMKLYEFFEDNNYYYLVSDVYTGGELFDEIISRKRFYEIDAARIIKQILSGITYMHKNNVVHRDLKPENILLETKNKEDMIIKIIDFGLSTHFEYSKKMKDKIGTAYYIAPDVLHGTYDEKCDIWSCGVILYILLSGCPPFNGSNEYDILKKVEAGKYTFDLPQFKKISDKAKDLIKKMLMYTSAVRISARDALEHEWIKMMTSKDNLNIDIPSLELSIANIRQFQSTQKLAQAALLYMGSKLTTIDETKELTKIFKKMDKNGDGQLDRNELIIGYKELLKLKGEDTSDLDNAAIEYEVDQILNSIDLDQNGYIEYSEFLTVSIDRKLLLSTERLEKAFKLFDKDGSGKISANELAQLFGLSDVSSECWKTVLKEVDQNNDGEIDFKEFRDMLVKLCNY
Compound,growth inhibition [1],inhibition [2],inhibition [3],growth inhibition [4],outcome [5],outcome [6],outcome [7],outcome [8]
CO[C@@H]1C[C@@H](C(=O)Nc2ccccc2)N(c2ccc(C#N)c3ccccc23)C1,100% (active),7% (inactive),6% (inactive),98% (active),inactive,inactive,inactive,inactive
OC1(CNCc2ccccc2)CCN(CCc2c[nH]c3ccc(F)cc23)CC1,4% (inactive),39% (inactive),-2% (inactive),100% (active),inactive,inactive,inactive,inactive
CC(=O)C1(c2ccccc2)CCN(CCC2(c3ccc(Cl)c(Cl)c3)CN(C(=O)c3cccc(Cl)c3)CCO2)CC1 (stereo unspecified),61% (active),37% (inactive),-3% (inactive),90% (active),inactive,inactive,inactive,inactive
CC[C@H]1CN2CC[C@@H]1C[C@H]2[C@H](O)c1cc(-c2ccccc2)nc2ccc(O)cc12,99% (active),14% (inactive),-2% (inactive),99% (active),inactive,inactive,inactive,inactive
CN(c1ccc(NC(=O)CCOc2ccccc2)cc1)C1CCN(Cc2cccc(O)c2)CC1,-1% (inactive),18% (inactive),3% (inactive),89% (active),inactive,inactive,inactive,inactive
CC(Cc1ccc(S(=O)(=O)N(C(C)C)C(C)C)cc1)NCC(O)c1cccc(C(F)(F)F)c1 (stereo unspecified),93% (active),21% (inactive),4% (inactive),96% (active),inactive,inactive,inactive,inactive
CN1[C@@H]2CC[C@H]1c1cc(NC(=O)c3cc(-c4ccc(Cl)cc4)cs3)ccc12,35% (inactive),62% (active),-2% (inactive),90% (active),inactive,inactive,inactive,inactive
Cc1[nH]c2cc(Cl)ccc2c1C1=CCN(CCCCC2(C)C(=O)Nc3ccccc32)CC1 (stereo unspecified),90% (active),-3% (inactive),0% (inactive),94% (active),inactive,inactive,inactive,inactive
CNC(=O)c1ccc2[nH]cc(C3CCN(CC4CCN(C(=O)/C=C/c5ccc(Cl)c(Cl)c5)CC4)CC3)c2c1,88% (active),3% (inactive),1% (inactive),100% (active),inactive,inactive,inactive,inactive
CC(=O)N(Cc1ccccc1-c1ccc(CNCCc2ccccc2)cc1)C1CCN(Cc2ccccc2)CC1,85% (active),24% (inactive),3% (inactive),101% (active),inactive,inactive,inactive,inactive
CCN(CC)CCN1C(=O)C(O)(c2ccccc2Cl)c2c1cc(C#N)cc2C(F)(F)F (stereo unspecified),19% (inactive),21% (inactive),-1% (inactive),88% (active),inactive,inactive,inactive,inactive
CC(=O)Nc1ccc2[nH]cc(C3CCN(CC4CCN(C(=O)/C=C/c5ccc(Cl)c(Cl)c5)CC4)CC3)c2c1,41% (inactive),10% (inactive),-1% (inactive),96% (active),inactive,inactive,inactive,inactive
COc1ccc(CN2CCN(CCOC(c3ccccc3)c3ccccc3)CC2)c(O)c1,84% (active),19% (inactive),0% (inactive),96% (active),inactive,inactive,inactive,inactive
Oc1ccc(CN2CCN(CCOC(c3ccccc3)c3ccc(Cl)cc3)CC2)cc1Cl (stereo unspecified),97% (active),11% (inactive),-3% (inactive),98% (active),inactive,inactive,inactive,inactive
Cc1c(C(=O)N[C@@H](C)c2ccccc2)c2cc(O)c(Br)cc2n1C1CCCCC1,95% (active),4% (inactive),-6% (inactive),98% (active),inactive,inactive,inactive,inactive
S=C(NCC1CCCCC1)NC1CCC(CN2CCC(c3c[nH]c4ccccc34)CC2)CC1 (stereo unspecified),10% (inactive),29% (inactive),6% (inactive),88% (active),inactive,inactive,inactive,inactive
COC(=O)c1ccc(CC(C)NCC(O)c2ccc(Cl)c(Cl)c2)cc1 (stereo unspecified),33% (inactive),-1% (inactive),0% (inactive),87% (active),inactive,inactive,inactive,inactive
O=C(C=Cc1ccc([N+](=O)[O-])cc1)NC1CCC(CN2CCC(c3c[nH]c4ccccc34)CC2)CC1 (stereo unspecified),61% (active) and 81% (active),30% (inactive) and 34% (inactive),-3% (inactive),102% (active) and 101% (active),inactive,inactive,inactive,inactive
O=C(/C=C/c1ccc(Cl)c(Cl)c1)N1CCC(CN2CCC(c3c[nH]c4ccc(NS(=O)(=O)c5cccs5)cc34)CC2)CC1,100% (active),17% (inactive),-7% (inactive),100% (active),inactive,inactive,inactive,inactive

Compound,growth inhibition [1],inhibition [2],inhibition [3],growth inhibition [4],outcome [5],outcome [6],outcome [7],outcome [8]
Cc1ccc(C(=O)Nc2ccnc(N(C)C3CCN(Cc4cccc(O)c4)CC3)c2)cn1,1% (inactive),0% (inactive),4% (inactive),90% (active),inactive,inactive,inactive,inactive
O=C(/C=C/c1ccccc1Cl)NC1CCC(CN2CCC(c3c[nH]c4ccccc34)CC2)CC1 (stereo unspecified),35% (inactive) and 51% (active),33% (inactive) and 41% (inactive),-2% (inactive) and 3% (inactive),99% (active) and 100% (active),inactive,inactive,inactive,inactive
CN1CC=C(c2c[nH]c3ccc(-c4ccccc4)cc23)CC1,60% (active),14% (inactive),-1% (inactive),93% (active),inactive,inactive,inactive,inactive
O=C(CSc1ccc(Cl)cc1)NC1CCC(CN2CCC(c3c[nH]c4ccccc34)CC2)CC1 (stereo unspecified),21% (inactive),41% (inactive),-3% (inactive),95% (active),inactive,inactive,inactive,inactive
C[C@H](Cc1ccc(OCCCCCCOc2ccccc2)cc1)NC[C@H](O)c1cccc(Cl)c1,99% (active),21% (inactive),7% (inactive),93% (active),inactive,inactive,inactive,inactive
O=C(Nc1ccccc1C(F)(F)F)NC1CCC(CN2CCC(c3c[nH]c4ccccc34)CC2)CC1 (stereo unspecified),12% (inactive) and 42% (inactive),34% (inactive) and 46% (inactive),-3% (inactive),86% (active) and 96% (active),inactive,inactive,inactive,inactive
CCOc1ccc2nccc([C@@H](O)[C@@H]3C[C@@H]4CCN3C[C@@H]4CC)c2c1,99% (active) and 51% (active),24% (inactive) and 1% (inactive),2% (inactive) and -2% (inactive),98% (active) and 99% (active),inactive,inactive,inactive,inactive
CC(=O)Nc1ccc(OCCN(CC(C)C)c2ccc(C#N)c(C(F)(F)F)c2)c(Cl)c1,94% (active),13% (inactive),2% (inactive),94% (active),inactive,inactive,inactive,inactive
O=C(/C=C/c1ccc(Cl)c(Cl)c1)NC1[C@@H]2CC[C@H]1CC(CN1CCC(c3c[nH]c4ccccc34)CC1)C2 (stereo partly specified),100% (active),31% (inactive),-2% (inactive),100% (active),inactive,inactive,inactive,inactive
O=C(/C=C/c1cccc(Cl)c1)NC1CCC(CN2CCC(c3c[nH]c4ccccc34)CC2)CC1 (stereo unspecified),55% (active) and 82% (active),35% (inactive) and 42% (inactive),0% (inactive),100% (active) and 101% (active),inactive,inactive,inactive,inactive
CC[C@H]1C[N+]2([O-])CC[C@@H]1C[C@H]2[C@H](O)c1cc(-c2ccccc2)nc2ccc(OC)cc12,97% (active),-11% (inactive),0% (inactive),99% (active),inactive,inactive,inactive,inactive
CO/C(=C\C=C\c1cc2cc(Cl)c(Cl)cc2[nH]1)C(=O)N[C@H]1CN2CCC1CC2,36% (inactive),43% (inactive),-2% (inactive),82% (active),inactive,inactive,inactive,inactive
CC[C@H]1CN2CC[C@H]1C[C@H]2[C@H](O)c1cc(-c2ccc(C)cc2)nc2ccc(OC)cc12,99% (active),22% (inactive),6% (inactive),99% (active),inactive,inactive,inactive,inactive
CS(=O)(=O)Nc1ccc2[nH]cc(C3CCN(CC4CCC(NC(=O)/C=C/c5ccc(Cl)c(Cl)c5)CC4)CC3)c2c1 (stereo unspecified),86% (active),22% (inactive),-3% (inactive),100% (active),inactive,inactive,inactive,inactive
C=CCOc1ccccc1CNCC(O)c1cccc(C(F)(F)F)c1 (stereo unspecified),98% (active),10% (inactive),-1% (inactive),99% (active),inactive,inactive,inactive,inactive
COCCNCc1cccc(-c2ccc(CN(C(=O)NC3CCCCC3)C3CCN(Cc4ccccc4)CC3)cc2)c1,31% (inactive),32% (inactive),6% (inactive),101% (active),inactive,inactive,inactive,inactive
O=C(NC1CCC(CN2CCC(c3c[nH]c4ccccc34)CC2)CC1)c1cc(-c2ccc(F)cc2F)ccc1O (stereo unspecified),101% (active),30% (inactive),0% (inactive),101% (active),inactive,inactive,inactive,inactive
CNCCCCCCOc1ccc(CC(C)NCC(O)c2cccc(C(F)(F)F)c2)cc1 (stereo unspecified),79% (active),99% (active),3% (inactive),101% (active),inactive,inactive,inactive,inactive
